# Earlier results, collected in PubChem BioAssay AID977608.
# In all, about 4,300 compounds went through this assay and about 4,300 (100%) were called active. No cut-off is given here; in the data, nearly all actives have IC50 up to about 1400 µM. So high a share suggests a set chosen from earlier hits. The list shows a part of the results. *1 amine or outer side, *2 acyl side, *3 side chain or, on linkers, in order; H or OH if unused. Where a SMILES comes first, the peptide text is derived from it. Square brackets hold non-standard residues; d marks the D form. Residues, ends and D or L forms follow the SMILES beside them. Side-chain parts run from the residue outwards. Peptide text beside a SMILES is read from it. [ ]: non-standard residue; d: D form. The star is where a group is joined. N(2S-NH-3-Ph-propyl)Phe = O=C([C@H](Cc1ccccc1)N(C[C@H](Cc1ccccc1)N[*:3])[*:1])[*:2]; Orn(CH(NH2)2) = NC(N)NCCC[C@H](N)C(=O)O; X1 = CC(N)NCCC[C@H](N)C(=O)*; Nle = CCCC[C@H](N)C(=O)O
# Assay: protein-ligand inhibition affinities from structures – PDB-derived complexes (AID 977608)
# [1] = literature IC50, protein: metallodependent class II fructose-1,6-bisphosphate aldolase (FBA-tb), PDB entry 4a22 unless noted
smiles,measurement,setting,value
COCCN/C=C1/C(=O)N(C)c2ccc(C(F)(F)F)cc2N(c2ccccc2)C1=O,IC50,[1],"890 nM [literature IC50, protein: HIV-1 capsid protein (N-terminal domain), PDB entry 4inb] (active)"
C[N+](C)(C)CCCP(O)O,IC50,[1],"520 nM [literature IC50, protein: human gamma-butyrobetaine hydroxylase, PDB entry 4bgk] (active)"
O=C(O)c1ccc2cccc(O)c2n1,IC50,[1],"10000 nM [literature IC50, protein: M. tuberculosis's class IIa fructose 1,6-bisphosphate aldolase, MtFBA, PDB entry 4lv4] (active)"
c1csc(-c2cc(CNC34CC5CC(CC(C5)C3)C4)no2)c1,IC50,[1],"16000 nM [literature IC50, protein: Membrane ion channel M2, PDB entry 2ly0] (active)"
COCN1CCC(C(N)=O)CC1,IC50,[1],"300000 nM [literature IC50, protein: ACETYLCHOLINESTERASE, PDB entry 3zlv] (active)"
Cc1cc(S(=O)(=O)N(Cc2ccccc2)[C@H](C)C(=O)NO)ccc1F,IC50,[1],"15200 nM [literature IC50, PDB entry 4pkr] (active)"
Cc1cc(S(=O)(=O)N(Cc2cccc(N)c2)[C@H](C)C(=O)NO)ccc1F,IC50,[1],"30000 nM [literature IC50, PDB entry 4pku] (active)"
Cc1cc(S(=O)(=O)N(Cc2ccc([N+](=O)[O-])cc2)[C@H](C)C(=O)NO)ccc1F,IC50,[1],"14900 nM [literature IC50, PDB entry 4pkt] (active)"
Cc1cc(S(=O)(=O)N(Cc2ccc(CN)cc2)[C@H](C)C(=O)NO)ccc1F,IC50,[1],"5600 nM [literature IC50, PDB entry 4pkv] (active)"
Cc1cc(S(=O)(=O)N(Cc2cccnc2)[C@H](C)C(=O)NO)ccc1F,IC50,[1],"15200 nM [literature IC50, PDB entry 4pks] (active)"
FC(F)(F)c1nc2ccccc2[nH]1,IC50,[1],"138 µM [literature IC50, protein: 3-OXOACYL-[ACYL-CARRIER-PROTEIN] REDUCTASE FABG, PDB entry 4bnt] (active)"
CCOC(=O)CC[C@H](C[C@@H]1CCNC1=O)NC(=O)[C@@H](CC(=O)[C@@H](NC(=O)c1cc(C)on1)C(C)C)Cc1ccc(F)cc1,IC50,[1],"1670 nM [literature IC50, protein: 3C proteinase, PDB entry 4ght] (active)"
O=C(CO[P+](O)(O)O)N(O)CCCCO[P+](O)(O)O,IC50,[1],3.2 nM (active)
CCC(CC)O[C@@H]1C[C@H](C(=O)O)C[C@H](N)[C@H]1NC(C)=O,IC50,"literature IC50, protein: Neuraminidase7, PDB entry 4qn7",0.84 nM (active)
same,IC50,"literature IC50, protein: Neuraminidase, PDB entry 4mww",215000 nM (active)
CCC(CC)O[C@@H]1CC(C(=O)O)C[C@H](N)[C@H]1NC(C)=O (stereo not given in full),IC50,[1],"0.5 nM [literature IC50, protein: Neuraminidase, PDB entry 4hzx] (active)"
CCC(CC)O[C@@H]1C[C@@H](C(=O)O)C[C@H](N)[C@H]1NC(C)=O,IC50,[1],"0.79 nM [literature IC50, protein: Neuraminidase, PDB entry 4mwq] (active)"
CCC(CC)O[C@@H]1CC(C(=O)O)=C[C@H](N)[C@@H]1NC(C)=O,IC50,[1],"0.9 nM [literature IC50, protein: Influenza Neuraminidase H3N8, PDB entry 4m3m] (active)"
Nc1c2c(nc3cc(Cl)ccc13)C[C@H]1C=C(CCO)C[C@@H]2C1,IC50,[1],"1.1 nM [literature IC50, protein: ACETYLCHOLINESTERASE, PDB entry 4bdt] (active)"
Nc1c2c(nc3cc(Cl)ccc13)C[C@H]1C=C(CCCCn3cc(CO)nn3)C[C@@H]2C1,IC50,[1],"0.43 nM [literature IC50, protein: ACETYLCHOLINESTERASE, PDB entry 4a16] (active)"
O=C(O)Cc1cc(=O)oc2c(O)c(O)ccc12,IC50,[1],"4800 nM [literature IC50, protein: Reverse transcriptase/ribonuclease H RT RNase H, PDB entry 4qag] (active)"
CC[C@H](C)[C@H]1NC(=O)[C@@H](NC(=O)[C@H](C)[C@H](O)C(C)C)[C@@H](C)OC(=O)[C@@H]2COC(=O)CNC(=O)/C=C/[C@]3(CO3)[C@@H](C)Oc3ccc(cc3)[C@H](NC1=O)C(=O)N(C)[C@@H](Cc1ccccc1)C(=O)N[C@H]([C@@H](C)O)C(=O)N2,IC50,[1],"200 nM [literature IC50, protein: Escherichia coli RNA polymerase, PDB entry 4mex] (active)"
C[C@H](N)C(=O)N[C@@H](C)C(=O)N[C@@H](C)C(=O)O,IC50,[1],"340000 nM [literature IC50, protein: DI-OR TRIPEPTIDE\:H+ SYMPORTER, PDB entry 4d2d] (active)"
C[C@@]1(O)CCN2C(=O)CCc3cccc1c32,IC50,[1],"198000 nM [literature IC50, protein: DUAL SPECIFICITY MITOGEN-ACTIVATED PROTEIN KINASE KINASE 1, PDB entry 3zlw] (active)"
Oc1cc(Cl)ccc1Oc1ccc(Cl)cc1Cl,IC50,[1],"54.7 µM [literature IC50, protein: Enoyl-[acyl-carrier-protein] reductase hERG, PDB entry 4w9n] (active)"
Nc1nc2nc(C(=O)NCCNC(=O)Nc3ccccc3)cnc2c(=O)[nH]1,IC50,[1],"209000 nM [literature IC50, PDB entry 4mx1] (active)"
Nc1nc2nc(C(=O)NCCNC(=O)O)cnc2c(=O)[nH]1,IC50,[1],"28000 nM [literature IC50, PDB entry 4mx5] (active)"
NCCCCC[C@@H](C[SeH5])C(=O)O,IC50,[1],"2 nM [literature IC50, protein: Carboxypeptidase B, PDB entry 3wc5] (active)"
CCCC[C@H](NC(=O)[C@H](C)NC(=O)[C@H](CCC(=O)O)NC(=O)[C@H](Cc1ccccc1)NC[C@H](Cc1ccccc1)NC(=O)[C@@H](NC(=O)[C@@H](N)CCCNC(C)N)C(C)C)C(=O)O (stereo partly drawn) (H-[N(2S-NH-3-Ph-propyl)Phe]([Val-X1])EA[Nle]-OH),IC50,[1],"142 nM [literature IC50, protein: HIV-1 PROTEASE (Q7K, L10I, D25N, M36V, M46L, I54V, I62V, L63P, A71V, V82T, I84V, L90M mutation), PDB entry 4gye] (active)"
Nc1ncnc2c1ncn2[C@@H]1O[C@H](CO[P+](=O)O[C@@H]2[C@H](O)[C@@H](CO[P+](O)(O)O[C@@H]3[C@H](O)[C@@H](CO[P+](O)(O)O)O[C@H]3n3cnc4c(N)ncnc43)O[C@H]2n2cnc3c(N)ncnc32)[C@@H](O)[C@H]1O (stereo not given in full),IC50,[1],"13 nM [literature IC50, protein: interferon-induced endoribonuclease, ribonuclease L, PDB entry 1wdy] (active)"
Oc1c(Cl)cc(Cl)cc1-c1[nH]c(Br)c(Br)c1Br,IC50,[1],"2200 nM [literature IC50, protein: Non-Mevalonate Pathway Enzyme IspD from Arabidopsis thaliana, PDB entry 4nal] (active)"
Oc1c(Br)cc(Br)cc1-c1[nH]c(Br)c(Br)c1Br,IC50,[1],"1400 nM [literature IC50, protein: Non-Mevalonate Pathway Enzyme IspD from Arabidopsis thaliana, PDB entry 4nak] (active)"
Oc1c(Br)cccc1-c1[nH]c(Br)c(Br)c1Br,IC50,[1],"19000 nM [literature IC50, protein: Non-Mevalonate Pathway Enzyme IspD from Arabidopsis thaliana, PDB entry 4nan] (active)"
CC(C)C[C@H](NC(=O)[C@H](CO)NC(=O)[C@H](CO)NC(=O)[C@H](CCC(=O)O)NC(=O)[C@H](Cc1ccc(O)cc1)NC(=O)[C@H](Cc1ccc(O)cc1)NC(=O)[C@H](CCCNC(N)N)NC(=O)[C@@H](N)Cc1ccccc1)C(=O)N[C@@H](CCC(=O)O)C(=O)N1CCC[C@H]1C(=O)N[C@@H](Cc1c[nH]c2ccccc12)C(=O)N[C@@H](CC(=O)O)C(=O)N[C@@H](CC(=O)O)C(=O)O (HELM PEPTIDE1{F.[NC(N)NCCC[C@H](N[*:1])C(=O)[*:2]].Y.Y.E.S.S.L.E.P.W.D.D}$$$$V2.0),IC50,[1],"4.9 nM [literature IC50, PDB entry 1rgj] (active)"
CC(C)C[C@H](NC(=O)[C@H](CO)NC(=O)[C@H](CO)NC(=O)[C@H](CCC(=O)O)NC(=O)[C@H](Cc1ccc(O)cc1)NC(=O)[C@H](Cc1ccc(O)cc1)NC(=O)[C@H](CCCNC(N)N)NC(=O)[C@@H](N)Cc1c[nH]cn1)C(=O)N[C@@H](CCC(=O)O)C(=O)N1CCC[C@H]1C(=O)N[C@@H](Cc1c[nH]c2ccccc12)C(=O)N[C@@H](Cc1ccc(O)cc1)C(=O)N1CCC[C@H]1C(=O)N[C@@H](CC(=O)O)C(=O)O (H-H[Orn(CH(NH2)2)]YYESSLEPWYPD-OH),IC50,[1],"120 nM [literature IC50, PDB entry 1jbd] (active)"
CC(C)C[C@H](NC(=O)[C@H](CO)NC(=O)[C@H](CO)NC(=O)[C@H](CCC(=O)O)NC(=O)[C@H](Cc1ccc(O)cc1)NC(=O)[C@H](Cc1ccc(O)cc1)NC(=O)[C@H](CCCNC(N)N)NC(=O)[C@@H](N)Cc1c[nH]c2ccccc12)C(=O)N[C@@H](CCC(=O)O)C(=O)N1CCC[C@H]1C(=O)N[C@@H](Cc1ccc(O)cc1)C(=O)N1CCC[C@H]1C(=O)N[C@@H](CC(=O)O)C(=O)O (H-W[Orn(CH(NH2)2)]YYESSLEPYPD-OH),IC50,[1],"2 nM [literature IC50, PDB entry 1haa] (active)"
C[C@@H]1Oc2ccc(CN3CC=C(c4ccc(Cl)cc4)CC3)cc2NC1=O,IC50,[1],"3 nM [literature IC50, protein: Poly [ADP-ribose] polymerase 1, PDB entry 4l6s] (active)"
COC(=O)C[C@@H](C)c1n[nH]c2nc(N)[nH]c(=O)c2c1=O,IC50,[1],"376000 nM [literature IC50, protein: Dihydropteroate synthase, PDB entry 4d8a] (active)"
CCC(CC)Oc1cc(C(=O)O)cc(N)c1NC(C)=O,IC50,[1],"8.31 nM [literature IC50, protein: Neuraminidase, PDB entry 4hzz] (active)"
CCc1c(C)nc(-c2ccc(Cl)s2)nc1Nc1ccc(CC(=O)O)cc1,IC50,[1],"32 nM [literature IC50, protein: Catalytic Domain Of Human Phosphodiesterase 4B, PDB entry 4myq] (active)"
Cc1nc2ccccc2c(-c2cc(F)c3c(c2C)CCCO3)c1[C@H](OC(C)(C)C)C(=O)O,IC50,[1],"67 nM [literature IC50, protein: HIV-1 integrase (F185K mutation), PDB entry 4e1n] (active)"
Cc1nc(-c2nc3ccc(Cl)cc3[nH]2)c(C)c(-c2ccccc2)c1[C@H](OC(C)(C)C)C(=O)O,IC50,[1],"5.03 nM [literature IC50, protein: Integrase HIV-1 IN CCD F185K/A128T, PDB entry 4o5b] (active)"
Cc1ccc(-c2c([C@H](OC(C)(C)C)C(=O)O)c(C)nc3ccccc23)cc1C,IC50,[1],"55 nM [literature IC50, protein: HIV-1 Integrase (F185K mutation), PDB entry 4e1m] (active)"
CO[C@H](C(=O)O)c1c(C)nc2ccc(Br)cc2c1-c1ccc(Cl)cc1,IC50,"literature IC50, protein: HIV-1 Integrase catalytic core domain (A128T, F185K mutation), PDB entry 4jlh",4000 nM (active)
same,IC50,"literature IC50, protein: HIV-1 Integrase, PDB entry 4dmn",2300 nM (active)
